Usually inhibition stands for the relative decrease from the control value, in per cent.

In assay [1] the target is Sphingosine kinase 1 (Homo sapiens) (UniProt Q9NYA1). Particulars: at 1 µM.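 Note: mean SPHK1 inhibition value reported from the GSK PKIS kinase panel screen.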
Assay [2] concerns the target T1, Sphingosine kinase 2 (Homo sapiens) (UniProt Q9NRA0).
T1 sequence (whole entry): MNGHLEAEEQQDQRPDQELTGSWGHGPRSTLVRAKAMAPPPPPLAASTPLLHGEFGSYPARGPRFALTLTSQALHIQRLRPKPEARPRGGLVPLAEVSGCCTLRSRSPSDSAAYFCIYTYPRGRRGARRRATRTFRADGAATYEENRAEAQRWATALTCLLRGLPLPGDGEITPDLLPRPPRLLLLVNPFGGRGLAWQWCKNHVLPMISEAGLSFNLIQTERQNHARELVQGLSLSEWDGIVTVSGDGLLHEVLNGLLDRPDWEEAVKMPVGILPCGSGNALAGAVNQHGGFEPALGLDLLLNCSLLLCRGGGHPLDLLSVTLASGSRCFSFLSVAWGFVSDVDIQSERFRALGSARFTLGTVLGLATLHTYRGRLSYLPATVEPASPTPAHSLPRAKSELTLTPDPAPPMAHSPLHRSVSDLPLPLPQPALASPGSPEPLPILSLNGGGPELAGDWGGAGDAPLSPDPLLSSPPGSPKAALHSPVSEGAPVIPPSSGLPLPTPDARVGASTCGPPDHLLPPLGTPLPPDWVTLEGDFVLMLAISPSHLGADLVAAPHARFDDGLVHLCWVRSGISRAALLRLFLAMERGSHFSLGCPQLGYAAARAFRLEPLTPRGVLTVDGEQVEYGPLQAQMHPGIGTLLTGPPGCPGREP
Particulars: at 0.1 µM.

Assay [3] has as its target T1, Sphingosine kinase 2 (Homo sapiens). The settings on record: at 1 µM.
Assay [4] addresses Casein kinase II subunit alpha (Homo sapiens) (UniProt P68400). The settings on record: at 0.1 µM.
For assay [5] the target is unchanged. Particulars: at 1 µM.
Assay [6] deals with T2, Inhibitor of nuclear factor kappa-B kinase subunit alpha (Homo sapiens) (UniProt O15111).
T2 sequence (whole entry): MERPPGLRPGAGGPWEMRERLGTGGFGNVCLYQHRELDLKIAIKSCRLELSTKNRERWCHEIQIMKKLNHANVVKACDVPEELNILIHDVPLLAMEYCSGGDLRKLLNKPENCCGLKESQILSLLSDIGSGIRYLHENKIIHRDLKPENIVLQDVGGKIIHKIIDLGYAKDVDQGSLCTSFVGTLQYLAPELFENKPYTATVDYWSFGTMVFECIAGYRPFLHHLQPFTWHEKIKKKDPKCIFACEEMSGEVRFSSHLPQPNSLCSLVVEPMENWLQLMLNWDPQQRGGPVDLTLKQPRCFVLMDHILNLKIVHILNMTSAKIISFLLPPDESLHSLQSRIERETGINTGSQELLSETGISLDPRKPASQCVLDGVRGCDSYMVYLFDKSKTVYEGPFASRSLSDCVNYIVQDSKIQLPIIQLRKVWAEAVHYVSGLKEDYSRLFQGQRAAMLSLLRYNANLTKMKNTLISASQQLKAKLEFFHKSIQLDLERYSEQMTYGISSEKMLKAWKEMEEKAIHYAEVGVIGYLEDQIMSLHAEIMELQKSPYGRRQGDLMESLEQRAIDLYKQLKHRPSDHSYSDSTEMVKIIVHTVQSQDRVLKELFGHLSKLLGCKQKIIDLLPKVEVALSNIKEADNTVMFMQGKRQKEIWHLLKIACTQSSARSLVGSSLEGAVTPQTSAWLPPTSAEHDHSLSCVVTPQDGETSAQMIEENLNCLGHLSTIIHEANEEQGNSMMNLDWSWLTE
Particulars: at 0.1 µM.

The target of assay [7] is T2, Inhibitor of nuclear factor kappa-B kinase subunit alpha (Homo sapiens). Particulars: at 1 µM.
Assay [8] addresses T3, Inhibitor of nuclear factor kappa-B kinase subunit beta (Homo sapiens) (UniProt O14920).
T3 sequence (whole entry): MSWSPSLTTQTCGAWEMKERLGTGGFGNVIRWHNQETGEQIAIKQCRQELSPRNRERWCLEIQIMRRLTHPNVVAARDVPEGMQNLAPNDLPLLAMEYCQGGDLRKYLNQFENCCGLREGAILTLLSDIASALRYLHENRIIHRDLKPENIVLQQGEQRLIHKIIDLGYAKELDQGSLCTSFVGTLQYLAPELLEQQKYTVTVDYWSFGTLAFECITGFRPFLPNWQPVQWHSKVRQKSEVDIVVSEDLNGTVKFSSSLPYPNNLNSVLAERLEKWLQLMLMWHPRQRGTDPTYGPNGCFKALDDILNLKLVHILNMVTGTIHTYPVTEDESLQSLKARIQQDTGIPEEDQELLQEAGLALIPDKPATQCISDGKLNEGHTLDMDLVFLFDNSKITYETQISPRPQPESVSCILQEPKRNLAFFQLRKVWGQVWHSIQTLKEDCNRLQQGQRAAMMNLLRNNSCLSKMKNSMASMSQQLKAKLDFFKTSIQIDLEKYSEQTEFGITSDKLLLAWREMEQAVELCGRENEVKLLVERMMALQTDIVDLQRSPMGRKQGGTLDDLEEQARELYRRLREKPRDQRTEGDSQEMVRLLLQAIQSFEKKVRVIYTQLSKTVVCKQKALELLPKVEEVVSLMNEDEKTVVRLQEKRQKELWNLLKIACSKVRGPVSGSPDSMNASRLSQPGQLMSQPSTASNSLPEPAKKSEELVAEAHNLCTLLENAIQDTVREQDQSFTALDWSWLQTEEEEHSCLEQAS
Particulars: at 0.1 µM.

In assay [9] the target is T3, Inhibitor of nuclear factor kappa-B kinase subunit beta (Homo sapiens). The settings on record: at 1 µM.
Assay [10] deals with T4, Inhibitor of nuclear factor kappa-B kinase subunit epsilon (Homo sapiens) (UniProt Q14164).
T4 sequence (whole entry): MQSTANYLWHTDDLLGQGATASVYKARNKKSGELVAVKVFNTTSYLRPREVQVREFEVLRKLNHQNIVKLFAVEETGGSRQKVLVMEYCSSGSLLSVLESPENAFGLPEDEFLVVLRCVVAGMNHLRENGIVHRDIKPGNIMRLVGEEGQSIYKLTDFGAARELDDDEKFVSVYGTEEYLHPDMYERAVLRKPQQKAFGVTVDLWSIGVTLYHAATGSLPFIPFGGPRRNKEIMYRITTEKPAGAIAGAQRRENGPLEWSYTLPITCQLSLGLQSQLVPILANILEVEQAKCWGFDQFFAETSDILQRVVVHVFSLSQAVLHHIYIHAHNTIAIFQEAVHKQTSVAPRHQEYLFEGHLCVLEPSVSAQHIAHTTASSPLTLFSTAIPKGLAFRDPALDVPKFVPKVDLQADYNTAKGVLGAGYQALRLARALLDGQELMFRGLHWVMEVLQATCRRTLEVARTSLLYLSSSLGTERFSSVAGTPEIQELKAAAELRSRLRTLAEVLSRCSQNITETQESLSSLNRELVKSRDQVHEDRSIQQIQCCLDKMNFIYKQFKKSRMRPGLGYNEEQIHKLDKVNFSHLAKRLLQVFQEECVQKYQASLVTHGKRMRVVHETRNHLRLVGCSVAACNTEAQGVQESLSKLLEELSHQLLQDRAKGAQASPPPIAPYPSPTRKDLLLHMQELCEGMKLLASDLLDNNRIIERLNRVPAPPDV
Particulars: at 0.1 µM.

The target of assay [11] is T4, Inhibitor of nuclear factor kappa-B kinase subunit epsilon (Homo sapiens). Particulars: at 1 µM.
Assay [12] addresses T5, Serine/threonine-protein kinase Nek1 (Homo sapiens) (UniProt Q96PY6).
T5 sequence (whole entry): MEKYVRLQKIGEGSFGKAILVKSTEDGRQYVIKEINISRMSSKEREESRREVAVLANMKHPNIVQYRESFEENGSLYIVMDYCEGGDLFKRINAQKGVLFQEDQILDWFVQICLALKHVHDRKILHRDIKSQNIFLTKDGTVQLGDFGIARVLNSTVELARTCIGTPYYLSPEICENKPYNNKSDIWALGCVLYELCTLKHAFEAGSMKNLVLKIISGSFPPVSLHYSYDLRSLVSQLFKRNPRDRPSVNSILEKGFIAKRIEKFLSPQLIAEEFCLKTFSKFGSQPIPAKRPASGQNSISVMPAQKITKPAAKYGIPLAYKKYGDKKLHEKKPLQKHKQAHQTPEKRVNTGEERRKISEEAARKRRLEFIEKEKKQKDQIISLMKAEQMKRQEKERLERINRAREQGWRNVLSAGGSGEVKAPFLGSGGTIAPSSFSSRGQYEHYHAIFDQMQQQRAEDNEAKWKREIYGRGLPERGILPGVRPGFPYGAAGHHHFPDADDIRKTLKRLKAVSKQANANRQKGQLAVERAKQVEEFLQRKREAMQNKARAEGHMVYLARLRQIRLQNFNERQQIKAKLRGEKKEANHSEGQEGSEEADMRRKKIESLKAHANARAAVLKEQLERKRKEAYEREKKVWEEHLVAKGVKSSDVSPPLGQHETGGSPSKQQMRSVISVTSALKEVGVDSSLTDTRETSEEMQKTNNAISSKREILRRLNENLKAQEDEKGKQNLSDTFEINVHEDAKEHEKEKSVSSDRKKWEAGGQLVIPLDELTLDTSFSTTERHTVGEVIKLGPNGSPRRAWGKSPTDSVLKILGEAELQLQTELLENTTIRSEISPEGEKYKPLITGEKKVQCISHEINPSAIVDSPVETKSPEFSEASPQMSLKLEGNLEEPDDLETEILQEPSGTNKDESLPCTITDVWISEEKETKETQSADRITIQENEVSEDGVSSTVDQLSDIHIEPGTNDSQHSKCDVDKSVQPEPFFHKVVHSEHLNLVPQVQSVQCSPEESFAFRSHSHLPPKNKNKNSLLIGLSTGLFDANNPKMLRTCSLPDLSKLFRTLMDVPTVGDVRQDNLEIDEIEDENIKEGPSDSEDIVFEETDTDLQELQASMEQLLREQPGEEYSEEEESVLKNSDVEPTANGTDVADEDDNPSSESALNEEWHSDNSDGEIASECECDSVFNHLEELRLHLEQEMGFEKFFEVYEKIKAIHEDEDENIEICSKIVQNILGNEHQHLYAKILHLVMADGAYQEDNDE
Particulars: at 0.1 µM.

Assay [13] has as its target T5, Serine/threonine-protein kinase Nek1 (Homo sapiens). Particulars: at 1 µM.
The target of assay [14] is T6, Serine/threonine-protein kinase Nek2 (Homo sapiens) (UniProt P51955).
T6 sequence (whole entry): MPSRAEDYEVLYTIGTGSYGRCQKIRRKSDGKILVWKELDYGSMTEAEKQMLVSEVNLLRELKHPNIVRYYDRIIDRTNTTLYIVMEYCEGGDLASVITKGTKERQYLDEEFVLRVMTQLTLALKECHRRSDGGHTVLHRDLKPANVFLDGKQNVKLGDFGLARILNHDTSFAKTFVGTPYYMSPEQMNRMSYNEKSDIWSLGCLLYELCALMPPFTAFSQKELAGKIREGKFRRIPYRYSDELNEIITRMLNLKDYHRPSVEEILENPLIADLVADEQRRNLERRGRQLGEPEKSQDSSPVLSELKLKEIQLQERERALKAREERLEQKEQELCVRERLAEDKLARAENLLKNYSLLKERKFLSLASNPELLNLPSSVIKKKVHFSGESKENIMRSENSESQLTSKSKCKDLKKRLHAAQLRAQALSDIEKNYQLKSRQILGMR
The settings on record: at 0.1 µM.

In assay [15] the target is T6, Serine/threonine-protein kinase Nek2 (Homo sapiens). Particulars: at 1 µM.
The target of assay [16] is Serine/threonine-protein kinase Nek6 (Homo sapiens) (UniProt Q9HC98). Particulars: at 0.1 µM.
Serine/threonine-protein kinase Nek6 (Homo sapiens), sequence (Q9HC98 whole entry): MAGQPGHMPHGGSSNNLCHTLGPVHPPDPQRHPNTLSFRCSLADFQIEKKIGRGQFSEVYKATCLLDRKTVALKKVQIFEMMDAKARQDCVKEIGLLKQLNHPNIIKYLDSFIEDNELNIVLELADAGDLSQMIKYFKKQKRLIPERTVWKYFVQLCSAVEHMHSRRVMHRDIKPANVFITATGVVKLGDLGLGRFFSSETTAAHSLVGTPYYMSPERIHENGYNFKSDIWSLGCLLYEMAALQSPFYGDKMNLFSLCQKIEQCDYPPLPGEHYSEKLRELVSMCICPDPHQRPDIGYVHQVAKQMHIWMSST
Assay [17] has the same target. The settings on record: at 1 µM.
Assay [18] concerns the target Serine/threonine-protein kinase Nek7 (Homo sapiens) (UniProt Q8TDX7). The settings on record: at 0.1 µM.
For assay [19] the target is unchanged. Particulars: at 1 µM.
The target in assay [20] is T7, Serine/threonine-protein kinase Nek9 (Homo sapiens) (UniProt Q8TD19).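 Note: reported value is the mean percent inhibition of NEK9.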
T7 sequence (whole entry): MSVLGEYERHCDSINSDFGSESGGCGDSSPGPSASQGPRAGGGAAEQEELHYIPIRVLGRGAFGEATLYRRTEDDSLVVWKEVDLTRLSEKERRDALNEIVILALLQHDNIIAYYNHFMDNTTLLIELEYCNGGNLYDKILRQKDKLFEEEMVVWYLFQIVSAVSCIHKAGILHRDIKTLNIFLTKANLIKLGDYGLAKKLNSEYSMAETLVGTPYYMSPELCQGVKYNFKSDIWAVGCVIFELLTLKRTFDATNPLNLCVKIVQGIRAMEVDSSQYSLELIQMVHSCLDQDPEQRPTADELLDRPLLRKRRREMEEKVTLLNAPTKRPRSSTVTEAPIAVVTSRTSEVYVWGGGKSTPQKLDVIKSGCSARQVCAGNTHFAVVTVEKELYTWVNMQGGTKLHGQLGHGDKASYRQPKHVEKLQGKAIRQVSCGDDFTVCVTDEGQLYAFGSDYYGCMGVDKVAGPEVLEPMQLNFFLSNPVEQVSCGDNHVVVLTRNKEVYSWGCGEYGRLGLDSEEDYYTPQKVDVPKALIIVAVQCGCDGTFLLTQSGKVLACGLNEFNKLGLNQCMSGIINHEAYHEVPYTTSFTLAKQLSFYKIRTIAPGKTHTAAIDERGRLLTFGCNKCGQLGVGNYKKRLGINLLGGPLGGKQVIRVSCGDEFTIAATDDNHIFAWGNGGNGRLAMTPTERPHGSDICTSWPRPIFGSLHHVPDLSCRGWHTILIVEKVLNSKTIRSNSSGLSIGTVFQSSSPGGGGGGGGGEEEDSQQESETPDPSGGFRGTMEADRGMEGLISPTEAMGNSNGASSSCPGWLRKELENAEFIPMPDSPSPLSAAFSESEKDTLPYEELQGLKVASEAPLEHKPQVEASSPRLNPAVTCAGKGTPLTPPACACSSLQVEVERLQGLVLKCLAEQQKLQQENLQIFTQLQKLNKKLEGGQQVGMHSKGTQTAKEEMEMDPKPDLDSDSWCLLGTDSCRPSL
The settings on record: at 0.1 µM.

Casein kinase II subunit alpha (Homo sapiens), sequence (P68400 whole entry, looked up): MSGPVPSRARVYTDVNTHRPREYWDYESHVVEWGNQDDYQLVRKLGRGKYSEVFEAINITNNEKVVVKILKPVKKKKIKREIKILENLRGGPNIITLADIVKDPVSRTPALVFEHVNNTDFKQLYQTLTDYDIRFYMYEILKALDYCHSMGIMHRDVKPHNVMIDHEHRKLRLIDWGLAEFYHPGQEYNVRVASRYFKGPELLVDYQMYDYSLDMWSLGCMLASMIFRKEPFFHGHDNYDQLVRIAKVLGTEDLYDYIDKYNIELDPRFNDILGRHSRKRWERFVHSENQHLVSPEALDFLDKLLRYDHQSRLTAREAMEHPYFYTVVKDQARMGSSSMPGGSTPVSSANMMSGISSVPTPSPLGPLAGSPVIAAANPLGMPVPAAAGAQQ
Serine/threonine-protein kinase Nek7 (Homo sapiens), sequence (Q8TDX7 whole entry, looked up): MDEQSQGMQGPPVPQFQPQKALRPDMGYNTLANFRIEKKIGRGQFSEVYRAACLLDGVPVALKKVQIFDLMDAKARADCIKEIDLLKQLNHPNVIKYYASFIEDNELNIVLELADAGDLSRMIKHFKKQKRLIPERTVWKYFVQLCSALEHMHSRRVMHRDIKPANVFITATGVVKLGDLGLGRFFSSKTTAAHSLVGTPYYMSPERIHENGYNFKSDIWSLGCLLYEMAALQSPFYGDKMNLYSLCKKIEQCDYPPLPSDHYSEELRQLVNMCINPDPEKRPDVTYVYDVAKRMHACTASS
Sphingosine kinase 1 (Homo sapiens), sequence (Q9NYA1 whole entry): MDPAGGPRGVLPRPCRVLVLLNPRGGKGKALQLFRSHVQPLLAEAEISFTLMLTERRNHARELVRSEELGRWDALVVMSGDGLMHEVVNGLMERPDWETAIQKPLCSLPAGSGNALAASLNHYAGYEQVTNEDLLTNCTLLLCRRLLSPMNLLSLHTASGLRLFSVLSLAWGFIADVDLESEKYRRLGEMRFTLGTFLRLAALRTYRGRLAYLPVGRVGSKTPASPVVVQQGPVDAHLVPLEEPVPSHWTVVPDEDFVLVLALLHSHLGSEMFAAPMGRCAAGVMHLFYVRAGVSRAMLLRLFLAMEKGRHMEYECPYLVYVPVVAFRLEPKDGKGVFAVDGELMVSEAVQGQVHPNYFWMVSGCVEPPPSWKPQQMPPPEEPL

Consider `Fc1ccc(-c2c(-c3ccncc3)nc3n2CCS3)cc1`, for which the inhibition in assay [1] was 1.66%; in assay [2], 0.08%; in assay [3] it was 0.64%; in assay [4] it was 2.23%; in assay [5], 2.3%; in [6] it was 7.58%. For the same compound, the inhibition in assay [7] came out at 3.05%; in [8], 2.88%; in assay [9], 3.75%; in [10], 4.09%; in assay [11], 5.11%; in assay [12] it was 2.32%. For the same compound, the inhibition in [13] was 3.2%; in assay [14], 2.33%; in [15], 2.6%; in assay [16], -0.57%; in [17], 0.48%; in assay [18] it was 3.63%. The values for the inhibition in assay [19] and in [20] were 2.47% and 5.56%, respectively.
